Experimental data published in PubChem BioAssay AID624325 (Sanford-Burnham Center for Chemical Genomics, 2012).
About 1,000 (43%) of roughly 2,300 compounds were called active. So high a share suggests a set chosen from earlier hits. These entries were drawn from the full list. Unmarked numbers belong to inactive results.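 Rule for the calls: active = compounds inhibiting the enzyme by at least 50% at 15 µM in any one of the replicates; inactive = the rest.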

biological target: Fatty acid synthase (Homo sapiens) (UniProt P49327); assay: inhibition of human FAS-TE enzyme activity – biochemical, fluorescence intensity, single concentration, confirmation (AID 624325); conditions: recombinant FAS-TE, OMFH fluorogenic substrate, at 15 µM, stronger effect = higher value;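 note: 0% = enzyme with DMSO only and 100% = wells lacking enzyme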
Sequence (P49327 whole entry, looked up): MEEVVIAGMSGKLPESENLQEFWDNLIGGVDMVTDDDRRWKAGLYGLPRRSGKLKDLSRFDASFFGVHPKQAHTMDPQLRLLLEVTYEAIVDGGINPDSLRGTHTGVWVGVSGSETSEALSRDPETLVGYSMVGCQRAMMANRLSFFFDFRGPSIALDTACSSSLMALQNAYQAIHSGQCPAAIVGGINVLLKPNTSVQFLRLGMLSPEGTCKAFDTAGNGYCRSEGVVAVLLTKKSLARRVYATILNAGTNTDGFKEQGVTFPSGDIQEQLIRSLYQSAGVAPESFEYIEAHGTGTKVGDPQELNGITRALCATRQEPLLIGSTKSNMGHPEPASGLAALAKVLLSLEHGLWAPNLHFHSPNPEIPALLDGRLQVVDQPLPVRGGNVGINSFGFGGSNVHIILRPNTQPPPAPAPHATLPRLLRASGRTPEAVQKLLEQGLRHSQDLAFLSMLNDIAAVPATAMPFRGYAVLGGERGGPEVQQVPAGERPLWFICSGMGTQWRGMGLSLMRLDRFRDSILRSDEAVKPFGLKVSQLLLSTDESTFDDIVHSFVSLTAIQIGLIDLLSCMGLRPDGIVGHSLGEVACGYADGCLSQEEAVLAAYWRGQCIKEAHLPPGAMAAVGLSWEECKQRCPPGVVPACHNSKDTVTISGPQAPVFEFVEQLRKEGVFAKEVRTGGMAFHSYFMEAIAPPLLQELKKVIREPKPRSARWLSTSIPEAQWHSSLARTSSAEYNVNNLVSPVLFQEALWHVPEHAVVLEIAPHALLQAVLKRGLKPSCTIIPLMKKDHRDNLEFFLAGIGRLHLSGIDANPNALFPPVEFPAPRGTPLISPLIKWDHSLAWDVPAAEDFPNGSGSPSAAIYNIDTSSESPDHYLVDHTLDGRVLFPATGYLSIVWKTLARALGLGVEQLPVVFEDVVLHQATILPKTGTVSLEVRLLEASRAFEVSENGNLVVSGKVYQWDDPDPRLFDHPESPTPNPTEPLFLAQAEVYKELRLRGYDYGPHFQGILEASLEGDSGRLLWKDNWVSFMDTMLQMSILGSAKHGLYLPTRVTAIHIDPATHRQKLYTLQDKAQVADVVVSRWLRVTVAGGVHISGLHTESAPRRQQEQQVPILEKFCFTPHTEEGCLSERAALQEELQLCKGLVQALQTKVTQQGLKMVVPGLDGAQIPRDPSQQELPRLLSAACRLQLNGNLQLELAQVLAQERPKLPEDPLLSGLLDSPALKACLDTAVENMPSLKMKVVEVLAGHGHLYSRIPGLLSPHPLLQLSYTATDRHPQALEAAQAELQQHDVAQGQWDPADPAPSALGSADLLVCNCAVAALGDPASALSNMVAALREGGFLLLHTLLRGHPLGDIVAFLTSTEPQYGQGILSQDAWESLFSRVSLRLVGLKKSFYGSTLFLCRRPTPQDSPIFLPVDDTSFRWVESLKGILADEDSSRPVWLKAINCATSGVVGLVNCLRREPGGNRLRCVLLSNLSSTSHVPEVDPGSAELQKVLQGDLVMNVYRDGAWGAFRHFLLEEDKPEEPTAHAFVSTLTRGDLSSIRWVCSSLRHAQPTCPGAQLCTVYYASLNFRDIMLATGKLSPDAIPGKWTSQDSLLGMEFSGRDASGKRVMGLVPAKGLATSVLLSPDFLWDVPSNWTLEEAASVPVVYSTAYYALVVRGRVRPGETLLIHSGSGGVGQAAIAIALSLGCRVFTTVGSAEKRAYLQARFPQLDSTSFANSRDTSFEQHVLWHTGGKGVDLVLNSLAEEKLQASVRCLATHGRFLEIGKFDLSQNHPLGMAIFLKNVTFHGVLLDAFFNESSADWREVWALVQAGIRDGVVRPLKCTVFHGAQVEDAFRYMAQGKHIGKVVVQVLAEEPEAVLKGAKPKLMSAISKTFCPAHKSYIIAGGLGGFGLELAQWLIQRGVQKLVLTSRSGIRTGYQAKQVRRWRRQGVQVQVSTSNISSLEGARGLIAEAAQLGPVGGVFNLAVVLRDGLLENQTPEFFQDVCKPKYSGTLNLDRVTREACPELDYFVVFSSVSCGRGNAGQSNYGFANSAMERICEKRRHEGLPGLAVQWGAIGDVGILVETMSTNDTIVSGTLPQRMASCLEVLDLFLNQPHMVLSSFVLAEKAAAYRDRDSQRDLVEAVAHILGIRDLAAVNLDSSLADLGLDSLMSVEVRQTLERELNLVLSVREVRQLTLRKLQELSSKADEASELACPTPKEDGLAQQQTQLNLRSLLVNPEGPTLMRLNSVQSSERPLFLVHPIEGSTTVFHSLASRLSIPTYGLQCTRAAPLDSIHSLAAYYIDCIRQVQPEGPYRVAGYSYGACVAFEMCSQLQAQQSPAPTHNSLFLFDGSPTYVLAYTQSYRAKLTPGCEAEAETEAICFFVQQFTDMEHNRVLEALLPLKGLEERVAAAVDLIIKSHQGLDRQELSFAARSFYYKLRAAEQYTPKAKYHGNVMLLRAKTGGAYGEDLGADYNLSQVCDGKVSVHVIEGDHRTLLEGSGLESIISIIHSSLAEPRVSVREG

Structure (SMILES) | inhibition
Cc1nn(CCOc2ccc(Br)cc2)c(C)c1[N+](=O)[O-] | 36.2% (active)
Cc1cc(C(=O)COc2ccccc2[N+](=O)[O-])c(C)n1-c1cccc(S(=O)(=O)N2CCOCC2)c1 | 21.2%
Cc1cccc(N=C2NC(=O)/C(=C/c3cn(C)c4ccccc34)S2)c1 | -6.27%
CC(C)c1ccc2c(c1)c(SC(C)(C)C)c(CC(C)(C)C(=O)O)n2Cc1ccc(Cl)cc1 | 51.4% (active)
CC1(C)CC(=O)c2c(n(S(=O)(=O)c3ccccc3)c3ccc(NS(=O)(=O)c4ccccc4)cc23)C1 | 19.9%
O=C(Nc1ccccc1Cl)/C(Cl)=C(\Cl)S(=O)c1ccccc1 (stereo not given) | 76.4% (active)
O=C(Nc1nnc(SCc2ccccc2Cl)s1)c1cccc([N+](=O)[O-])c1 | 51.7% (active)
COc1ccc([N+](=O)[O-])cc1NC(=O)CC1SC(=Nc2cccc(C)c2C)N(/N=C(\C)c2ccc(C)cc2)C1=O (stereo not given) | 25.8%
O=C(Nc1cccc(S(=O)(=O)Nc2ccc(Cl)cc2)c1)c1ccc2c(c1)OCCO2 | 37.6%
O=C(Nc1ccc(C2CC2(Cl)Cl)cc1)c1cccc([N+](=O)[O-])c1 (stereo not given) | 19.8%
COc1ccc(CNC(=O)C[C@H]2C[C@H](C(=O)N3CCOCC3)[C@@]3(CCC4CCCC4)c4[nH]c5ccc(Cl)cc5c4CCN3C2=O)cc1OC | 83.3% (active)
CCOC1=C2CN(S(=O)(=O)c3ccc(C)cc3)[C@H](c3cccs3)C[C@H]2[C@H]2C(=O)N(c3ccccc3)C(=O)[C@H]2C1 | 33%
O=C(Nc1ccc(C(F)(F)F)cc1)c1cccc(-n2cnnn2)c1 | 65.5% (active)
CC(NC(=O)Nc1cccc([N+](=O)[O-])c1)c1ccc2c(c1)OCO2 (stereo not given) | 84.4% (active)
O=C(C[C@H]1C[C@H](C(=O)N2CCOCC2)[C@@]2(CCC3CCCC3)c3[nH]c4ccc(Cl)cc4c3CCN2C1=O)NCc1ccco1 | 27.4%
CCOc1cc(/C=C(/C#N)c2ccc(Cl)cc2)cc(Cl)c1OCC(=O)O | 63% (active)
Oc1c(Cl)cc(Cl)c(Cl)c1Cc1c(O)c(Cl)cc(Cl)c1Cl | 70.1% (active)
CN(C)c1ccc(/C=C/C(=O)c2ccc(C(C)(C)C)cc2)cc1[N+](=O)[O-] | 33%
C/C(=N\Nc1nc(N2CCOCC2)nc(N2CCOCC2)n1)c1ccc([N+](=O)[O-])cc1 | 41.8% (active)
CCN1C(=O)[C@H]2[C@@H](c3ccc(SC4CCCCC4)c(OC)c3)N[C@@](Cc3ccccc3)(C(=O)OC)[C@H]2C1=O | 15.5%
CC1=CC(=C(C#N)c2nc3ccccc3s2)C=C(C)N1c1ccc(F)cc1F | -32.7%
COc1ccc(C2=NN(C(=O)CSc3nc(=O)n4ccc(C)cc4n3)C(c3ccc(C)cc3)C2)cc1 (stereo not given) | 46% (active)
Fc1ccc(-n2c(Cc3ccccc3)nnc2SCc2nc(-c3ccc(Cl)cc3)no2)cc1 | 51.8% (active)

Structure (SMILES) | inhibition
COc1ccc2nc(Nc3nc4cc5c(cc4s3)OCCO5)sc2c1 | 17.9%
O=C(c1ccc(Cl)c([N+](=O)[O-])c1)N1CCN(c2ccccc2)CC1 | 58.3% (active)
Cc1ccc(NC(=O)c2nc[nH]c2C(=O)N[C@@H](CCCCNC(=O)OC(C)(C)C)C(=O)OC(C)(C)C)cc1 | 83.9% (active)
CCCN1Cc2cccc(C(=O)Nc3ccc(S(=O)(=O)N4CCCCCC4)cc3)c2C1=O | 0.41%
CCOc1ccc(Br)cc1S(=O)(=O)Nc1ccc(C(=O)OC(C)C(=O)N(C)c2ccccc2)cc1 (stereo not given) | 14.2%
Cc1cccc(CS(=O)(=O)c2ncc(Cl)c(C(=O)Nc3ccc(F)cc3)n2)c1 | 53.2% (active)
CCC(CC)COC(=O)C1=C(C)NC(=O)NC1c1ccc([N+](=O)[O-])cc1 (stereo not given) | 78.8% (active)
COC(=O)c1cc(C(=O)NC(C)C2CC3CCC2C3)cc([N+](=O)[O-])c1 (stereo not given) | 59.5% (active)
C#CCN(C[C@H]1[C@H](OC(=O)NC2CCCC2)[C@H](OC(=O)NC2CCCC2)C[C@H]2C(=O)N(c3ccccc3)C(=O)[C@@H]12)S(=O)(=O)c1ccc(C)cc1 | 48.3% (active)
O=C(CC(c1ccccc1)c1ccccc1)NCC(O)c1ccc([N+](=O)[O-])cc1 (stereo not given) | 55.1% (active)
O=[N+]([O-])c1ccc(CN2CC(N3CCC(c4ccccc4)CC3)CS2(=O)=O)cc1 (stereo not given) | 22.4%
O=C(Nc1ccc(OC(F)(F)F)cc1)c1ccc2c(c1)no[n+]2[O-] | 14.6%
Cc1ccc(C(=O)N/C(=C\c2cn(S(=O)(=O)N(C)C)c3ccccc23)C(=O)N2CCCC2)cc1 | 88.2% (active)
Cc1sc2nc(-c3ccccc3F)oc(=O)c2c1C | 6.55%
Cc1noc(C)c1NC(=O)Nc1cccc2c1O[C@H](CN(C)C(=O)Nc1ccccc1)[C@@H](C)CN([C@H](C)CO)C2=O | 61.3% (active)
CCOc1ccc(Nc2nc(Cl)nc(N3CCN(c4ccc(OC)cc4)CC3)n2)cc1 | 12.5%
CCOC(=O)c1ccc(NC(=O)c2nc[nH]c2C(=O)N[C@@H](CCCCNC(=O)OC(C)(C)C)C(=O)OC(C)(C)C)cc1 | 57.3% (active)
CC(=O)c1ccc(S(=O)(=O)N2CCN(c3nc4c(C)c(C)ccc4cc3C#N)CC2)cc1 | 32.8%
O=C(/C=C/c1cccc([N+](=O)[O-])c1)NCCSCc1ccco1 | 73.2% (active)
CCOC1=C2[C@H]([C@H]3C(=O)N(c4ccccc4)C(=O)[C@H]3C1)[C@@H](c1ccccc1)N(S(=O)(=O)c1ccc(C)cc1)[C@H]2c1ccccc1 | 32.3%
O=C(Oc1cccc(N2C(=O)C3C4c5ccccc5C(c5ccccc54)C3C2=O)c1)c1ccco1 (stereo not given) | 36.3% (active)
O=C(Nc1ccc2ccccc2c1)/C(=C/c1cccc(Br)c1)NC(=O)c1ccco1 | 27.6%
